Test results reported in PubChem BioAssay AID743446 (Broad Institute, 2014).
Entries with a potency or affinity are not part of this list. Unmarked numbers belong to inactive results. The rule behind the calls is not given here.

test: HEK293 cell cytotoxicity, dose response, cytotoxicity control, plate reader, cherry-picked samples (AID 743446); conditions: hits give low values; at 26 µM unless noted

SMILES | max activity
CN1c2ccc(-c3ccc(F)cc3)cc2[C@H]2[C@H](CCN2C(=O)Nc2ccc(F)cc2)[C@H]1CO | 39.2% [at 1.6 µM]
Brc1ccc(-c2nc(-c3ccccn3)no2)o1 | -10%
COc1ccc(C(=O)Nc2ccc3ccccc3c2)cc1 | 26.8% [at 0.8 µM]
O=C(NCc1ccco1)c1cc(NS(=O)(=O)c2cccc([N+](=O)[O-])c2)ccc1O | 40.6% [at 0.38 µM]
Cc1ccc(C(=O)NC2CCCCCCC2)c(Cl)c1 | -18.7% [at 0.38 µM]
Cn1cccc1C(=O)OCC(=O)Nc1ccc2c(c1)OCCO2 | -17.1%
COCC(=O)N[C@@H]1CC[C@@H](CC(=O)NCc2ccccc2OC)O[C@@H]1CO | -9.61% [at 0.05 µM]
C[C@@H]1CN([C@H](C)CO)C(=O)c2c(c3ccccc3n2C)-c2ccccc2CO[C@H]1CN(C)S(=O)(=O)c1cn(C)cn1 | 11.7% [at 12 µM]
CO[C@H]1CN(C)C(=O)c2ccc(NC(=O)c3ccc(-c4ccccc4)cc3)cc2OC[C@@H](C)NC[C@@H]1C | 20.6% [at 0.8 µM]
COc1ccc(-c2nc(N)n(C(=O)c3cccs3)n2)cc1 | 49.5%
COCC#Cc1ccc2c(c1)O[C@H](CN(C)S(=O)(=O)c1cccc(F)c1)[C@@H](C)CN([C@H](C)CO)S2(=O)=O | 14.5% [at 0.195 µM]
Cc1ccccc1N=CC1=C(O)c2ccccc2C1=O | 12.1% [at 0.05 µM]
O=C(NCCc1ccccc1)c1ccc2nccnc2c1 | 9%
N#C[C@@H]1[C@H](c2ccc(C#CC3CCCCC3)cc2)[C@@H](CO)N1C(=O)c1cccc(F)c1 | 43.6% [at 0.09 µM]
CCC(=O)N(C)C[C@H]1Oc2cc(C#CCC(C)C)ccc2S(=O)(=O)N([C@H](C)CO)C[C@@H]1C | 21.8% [at 0.05 µM]
O=C(O)c1cccc(N/N=C/c2cccs2)c1 | 58.2% [at 6 µM]
CC(C)(C)n1ncc2c(=O)n(CC(=O)OCc3ccccc3)cnc21 | -10.3% [at 0.38 µM]
CCc1nc(Sc2nnnn2-c2ccccc2)c2c3c(sc2n1)CCCC3 | -13.3%

SMILES | max activity
Cc1ccc(Nc2nc(-c3ccccc3)cs2)nc1 | -17.9% [at 0.05 µM]
Cc1c(NC(=O)c2ccc(-c3ccccc3)cc2)cccc1C(=O)O | 41.3%
CNCc1ccccc1Sc1ccc(O)c(O)c1 | -16.4%
Cc1ccc(-c2noc(-c3cccs3)n2)cc1 | 22.5% [at 12 µM]
Cc1ccc(C(=O)CN2C(=O)c3ccccc3S2(=O)=O)cc1 | 11.6% [at 3 µM]
CCN(CC)S(=O)(=O)c1cc(C(=O)OCC(=O)Nc2ccc(-c3nc4ccc(C)cc4s3)cc2)ccc1F | -18.3%
O=C(CN1C(=O)c2ccccc2S1(=O)=O)c1ccc2c(c1)OCCCO2 | -22% [at 0.8 µM]
CCN(C(=O)COC(=O)C12CC3CC(CC(O)(C3)C1)C2)c1c(N)n(Cc2ccccc2)c(=O)[nH]c1=O | 34% [at 0.1 µM]
O=C(CN1C(=O)c2ccccc2S1(=O)=O)Nc1ncc(Cl)cc1Cl | -12.9% [at 1.6 µM]
Cc1ccc(-n2cc(CN(C)Cc3nccn3C)c(-c3cccc(C)c3)n2)cc1 | 22.6% [at 1.6 µM]
C[C@H]1CN([C@@H](C)CO)C(=O)c2cc(NC(=O)Nc3ccccc3)ccc2O[C@H]1CN(C)Cc1ccc(-c2ccccc2)cc1 | 25.6% [at 0.1 µM]
c1nc(CCO[C@H]2CCCCO2)cc2cc3c(cc12)OCO3 | 9.43%
COc1ccc(-c2cn3cc(C)ccc3n2)cc1F | 44.7% [at 12 µM]
COc1ccc2nc(NC(=O)c3ccccc3F)sc2c1 | 34.9% [at 3 µM]
CCCNC(=O)Nc1ccc2c(c1)C(=O)N(C)C[C@H](OC)[C@H](C)CN(Cc1ccc(-c3ccccn3)cc1)[C@@H](C)CO2 | 32.1% [at 0.75 µM]
Cc1ccccc1C(=O)Nc1ccc2c(c1)OCCO2 | -9.3% [at 0.05 µM]
Cc1ccc2nc(-c3ccc(Br)cc3)cn2c1 | 0% [setting not given]
